Assay results reported in PubChem BioAssay (EPA / NIEHS).
Activity calls are given as the source filed them. The calls were made as follows: active = hit-call score of the fitted dose curve at least 0.9, where 1 is the maximum; inactive = score below 0.9.

What follows are molecules tested on Insulin Like Growth Factor 1 (IGF1), IGF1 (gene 3479) (assay: LTEA_HepaRG_IGF1: Life Technologies and Expression Analysis (LTEA) Assay for Insulin Like Growth Factor 1 (IGF1) using HepaRG (AID 2283506)). Settings: mRNA level, 48 h; actives raise or lower the signal.
Experimental: LTEA_HepaRG is a cell based, multiplexed-readout assay that uses HepaRG, a human liver cell line, with measurements taken at 48 hours after chemical dosing on a 96-well plate.LTEA_HepaRG_IGF1 is one of 102 assay component(s) measured in the LTEA HepaRG cell culture assay. It is a marker of Cell proliferation, survival, death.Data from the assay component LTEA_HepaRG_IGF1 was analyzed into 1 endpoint. This assay endpoint, LTEA_HepaRG_IGF1, was analyzed with bidirectional fitting relative to DMSO as the negative control and baseline of activity. Using a type of inducible reporter, measures of mRNA induction for gain or loss-of-signal activity can be used to understand regulation of transcription factor activity. To generalize the intended target to other relatable targets, this assay endpoint is annotated to the growth factor intended target family, where the subfamily is insulin-like.
A total of 1060 chemcials from the ToxCast library were tested in eight-point concentration-response experiments. Cell culture and cytotoxicity assays were conducted at Thermo Fisher Scientific's Custom Services facility (Madison, WI). A single lot of human HepaRG cells (Thermo Fisher Scientific, Frederick, MD) was used for the cell culture experiments. 96-well format collagen type I coated plates of human HepaRG cells were prepared using established methods. Briefly, cryopreserved HepaRG cells were thawed, plated at a density of approximately 100,000 cells/well in HepaRG Thaw, Plate, and General Purpose media (HPRG770, Thermo Fisher Scientific), and incubated for 48 hours. 0.5% DMSO was selected as vehicle control to balance the requisite need of DMSO in HepaRG cultures to maintain differentiation (for example, baseline metabolism, proportions of hepatocytes vs. cholangiocytes), while enabling further hepatic receptor pathway activation (for example, PXR and CAR) in response to chemical exposure. 48 hours after plating, the culture medium was replaced with HepaRG Serum-Free Incudtion Media. Cells were exposed to each test chemical in duplicate and maintained in CO2 incubators for another 48 hours. Chemical plates were thawed to room temperature and 200x concentrations of treatment groups were prepared. 8-point conentration-reponse curves were made with the highest exposure at 100 uM, followed by half-log dilutions, all in 0.5% DMSO. Each test plate contained variouse controls, induction positive controls (1mM phenobarbital), cytotoxicity positive controls ([…] aflatoxin B1), vehicle controls (0.5% DMSO), and total lysis controls (0.5% DMSO). Cell morphology images were taken using an Essen IncuCyte FLR automated microscope, with six 96-well plates imaged in about 24 minutes. Images were captured and exported and JPEG files. Spent culture media was transfered to black-well plates for the LDH assay, and remaining media was sorted at -80 C for later use. Cells were treated with RLT buffer and frozen until shipped for gene expression analysis. Total RNA was isolated from the cell suspension in 75 uL of Buffer RLT (Qiagen, Germantown, MD 20874) by Quintiles/Expression Analysis (Durham, NC) using a custom isolation procedure. Total RNA from each plate well was transferred to a preamplification plate. Fluidigm's 96.96 Dynamic ArrayTM (Fluidigm, Amsterdam, the Netherlands) technology was used for gene expression analyses by quantitative reverse transcription polymerase chain reaction (qRT-PCR, performed by Quintiles/Expression Analysis, Durham, NC)89. Standard TaqManTM Assays (Applied Biosystems/ThermoFisher Scientific, Foster City, CA) were used to assess the expression of 93 genes selected based on their selectivity and sensitivity to important hepatic receptors known to be modulated by environmental chemicals; importance in human hepatocyte functionality; and hepatotoxicity. […]

Compound	outcome	AC50
CC(O)CO (stereo not given)	inactive	
CCCCC(CC)COC(=O)CCCCC(=O)OCC(CC)CCCC (stereo not given)	inactive	
COCC(C)OCC(C)O (stereo not given)	inactive	
CC(C)(C)CC(C)(C)c1ccc(O)c(-n2nc3ccccc3n2)c1		50 µM (active)
CCCOc1sc(C(=O)N2CCC(c3cc(CN)ccc3F)CC2)c(C)c1Br	inactive	
OC1CCCCC1	inactive	
CCCCC(CC)COC(=O)CCCCC(=O)OCc1ccccc1 (stereo not given)	inactive	
c1ccc2c(c1)Cc1ccccc1-2	inactive	
COc1ccc([N+](=O)[O-])cc1N	inactive	
CCCCCCCC(=O)O	inactive	
C[C@@H]1C[C@H]2[C@@H]3CCC4=CC(=O)C=C[C@]4(C)[C@@]3(F)[C@@H](O)C[C@]2(C)[C@@]1(O)C(=O)COP(=O)(O)O	inactive	
c1ccc2c(c1)ccc1ccccc12	inactive	
CC(C)(C)c1cccc(C(C)(C)C)c1O	inactive	
CCCCCCCCOC(=O)CCCCCCCCC(=O)OCCCCCCCC	inactive	
Cc1cc(C)c(O)c(C)c1	inactive	
CCCCOCCO	inactive	
CCCCCCCCC(=O)O	inactive	
O=c1c(-c2ccc(O)cc2)coc2cc(O)ccc12	inactive	
CC(C)(C)c1cc(C(C)(C)C)c(O)c(C(C)(C)C)c1	inactive	
C=C(C)C(=O)OCCC(F)(F)C(F)(F)C(F)(F)C(F)(F)C(F)(F)C(F)(F)F	inactive	

Compound	outcome	AC50
O=C(OCCOCCOC(=O)c1ccccc1)c1ccccc1	inactive	
NC(=O)N(O)[C@@H]1C=C[C@H](Oc2cccc(Oc3ccc(F)cc3)c2)C1		37.9 µM (active)
C#C[C@]1(O)CC[C@H]2[C@@H]3CCC4=CC(=O)CC[C@@H]4[C@H]3CC[C@@]21C	inactive	
Oc1cccc(O)c1	inactive	
OC1CCC(C2CCCCC2)CC1 (stereo not given)	inactive	
CC#C[C@]1(O)CC[C@H]2[C@@H]3CCC4=CC(=O)CCC4=C3[C@@H](c3ccc(N(C)C)cc3)C[C@@]21C		68.4 µM (active)
ClC1=C(Cl)C(Cl)(Cl)C(Cl)=C1Cl	inactive	
O=[N+]([O-])c1ccc(O)cc1	inactive	
N#C[C@@H]1CC(F)(F)CN1C(=O)CNC1CC2CCC(C1)N2c1ncccn1 (stereo not given in full)	inactive	
CCC(=C(c1ccc(O)cc1)c1ccc(OCCN(C)C)cc1)c1ccccc1		93.4 µM (active)
COCC(C)O (stereo not given)	inactive	
CCCCCCCCCCCCCCCS(=O)(=O)Oc1ccccc1		27.5 µM (active)
NC(=O)N1C(=O)C(C(=O)c2cc(Cl)cs2)c2cc(F)c(Cl)cc21 (stereo not given)		24.8 µM (active)
CN1CCN(c2ccccc2/C=C2\SCCN(c3ccc(Cl)c(Cl)c3)C2=O)CC1		12 µM (active)
CCCOC(=O)c1ccc(O)cc1	inactive	
CCc1ccc(CCOc2ccc(CC3SC(=O)NC3=O)cc2)nc1 (stereo not given)		64.9 µM (active)
Nc1cccc2c(N)cccc12	inactive	
CN1CCC[C@H]1c1cccnc1	inactive	
CCN(CC)CCNc1ccc(CNC=O)c2sc3ccc(OC)cc3c(=O)c12		85.6 µM (active)
OCCC(F)(F)C(F)(F)C(F)(F)C(F)(F)C(F)(F)C(F)(F)C(F)(F)C(F)(F)F	inactive	
